Assay results reported in PubChem BioAssay (NCATS).
Values without a mark were called inactive. For part of these data: Potency and affinity values are given separately. Calls of active or inactive are those of the source. The rule behind the calls is not given here.

Tests used:
[1] = Ebola virus entry assay, green fluorescence channel
[2] = Ebola virus entry assay, blue channel fluorescence
[3] = Ebola virus entry assay, ratio channel
[4] = Ebola virus entry assay, green channel fluorescence
[5] = Ebola virus entry assay, reporter ratio channel; Channel type: primary
[6] = Ebola virus entry assay, blue channel (ratio component)
Throughout, for efficacy: 0% is about no effect.

| Compound | efficacy [1] [%] | outcome [2] | outcome [3] | outcome [4] | outcome [5] | AC50 [2] | AC50 [3] | AC50 [5] | outcome [6] |
| --- | --- | --- | --- | --- | --- | --- | --- | --- | --- |
| CO[C@]1(NC(=O)CSC(F)F)C(=O)N2C(C(=O)O)=C(CSc3nnnn3CCO)CO[C@H]21 | -28.6 | inactive | inactive | inactive | inactive |  |  |  |  |
| CC(C)=CCOc1ccc(/C=C/C(=O)c2ccc(OCC=C(C)C)cc2OCC(=O)O)cc1 | -15.5 | inactive | inactive | inactive | inactive |  |  |  |  |
| CCOC(=O)C1=C[C@]2(CC)CCCN3CCc4c(n1c1ccccc41)[C@@H]32 | -42.6 |  |  | inactive |  | 12.6 µM (active) | 17.8 µM (active) | 17.8 µM (active) |  |
| COc1ccc2nc(NC(=O)Nc3ccccc3)sc2c1 | -33.8 |  |  | inactive |  | 22.4 µM (active) | 15.8 µM (active) | 15.8 µM (active) |  |
| CC(C)OC(=O)c1cc2c(OCC(O)CNC(C)(C)C)cccc2[nH]1 (stereo not drawn) | -19.4 |  |  | inactive |  | 28.2 µM (active) | 31.6 µM (active) | 31.6 µM (active) |  |
| C#C[C@]1(OC(C)=O)CC[C@H]2[C@@H]3CCC4=C/C(=N/O)CC[C@@H]4[C@H]3CC[C@@]21CC | -27.8 |  | inactive | inactive |  | 39.8 µM (active) |  | 39.8 µM (active) |  |
| c1ccc(CCNc2nc(-c3ccccc3)cs2)cc1 | 29.5 |  | inactive | inactive |  | 39.8 µM (active) |  | 39.8 µM (active) |  |
| CC1(c2ccccc2)OC(C(=O)O)=CC1=O (stereo not drawn) | -18.5 | inactive | inactive | inactive | inactive |  |  |  |  |
| C[N+]1(CC2COC(c3ccccc3)(c3ccccc3)O2)CCCCC1 (stereo not drawn) | 25 | inactive | inactive | inactive | inactive |  |  |  |  |
| CC(C)NCC(O)c1ccc2ccccc2c1 (stereo not drawn) | 20.8 |  |  | inactive |  | 31.6 µM (active) | 25.1 µM (active) | 25.1 µM (active) |  |
| Cc1cc(=O)oc2cc(O)ccc12 | -26.6 | inactive | inactive | inactive | inactive |  |  |  |  |
| COc1ccc(CN2CCN(C(c3ccc(F)cc3)c3ccc(F)cc3)CC2)c(OC)c1OC | 25.5 |  |  | inactive |  | 7.08 µM (active) | 10 µM (active) | 10 µM (active) |  |
| Cc1ccc(Cl)c(OCC(O)CNC(C)(C)C)c1 (stereo not drawn) | -22.3 |  |  | inactive |  | 15.8 µM (active) | 28.2 µM (active) | 28.2 µM (active) |  |
| Cc1cc2c(OCC(CNC(C)(C)C)OC(=O)c3ccccc3)cccc2[nH]1 (stereo not drawn) | 15.1 |  |  | inactive |  | 25.1 µM (active) | 28.2 µM (active) | 28.2 µM (active) |  |
| COc1cc([C@H]2Oc3cc([C@H]4Oc5cc(O)cc(O)c5C(=O)[C@@H]4O)ccc3O[C@@H]2CO)ccc1O | 13.5 |  | inactive | inactive |  | 39.8 µM (active) |  | 44.7 µM (active) |  |
| O=S1(=O)c2cccc3cccc(c23)N1CCCN1CCN(c2ccc(F)cc2)CC1 | -13.1 |  |  | inactive |  | 25.1 µM (active) | 25.1 µM (active) | 25.1 µM (active) |  |
| N=C(N)c1ccc2cc(OC(=O)c3ccc(N=C(N)N)cc3)ccc2c1 | 15 | inactive | inactive | inactive | inactive |  |  |  |  |
| CCCOc1ccccc1-c1nc2n[nH]nc2c(=O)[nH]1 | 11 | inactive | inactive | inactive | inactive |  |  |  |  |
| CCCOc1ccc(C(=O)OCCN(CC)CC)cc1N | 35 |  |  | inactive |  | 39.8 µM (active) | 22.4 µM (active) | 22.4 µM (active) |  |
| CC(C)(C)CC(C)(C)c1ccc(O)c(Cc2ccc(Cl)cc2Cl)c1 | 12.2 |  |  | inactive |  | 22.4 µM (active) | 14.1 µM (active) | 14.1 µM (active) |  |
| CCCCCCCCCCCCCCCCC(C(=O)O)C(O)(CC(=O)O)C(=O)O (stereo not drawn) | -32 | inactive | inactive | inactive | inactive |  |  |  |  |
| CCOC(=O)[C@H](CCc1ccccc1)N[C@H]1CS[C@H](c2cccs2)CN(CC(=O)O)C1=O | 24 | inactive | inactive | inactive | inactive |  |  |  |  |
| C=CCOc1ccccc1OCC(O)CNC(C)C (stereo not drawn) | -13.2 |  |  | inactive |  | 14.1 µM (active) | 14.1 µM (active) | 14.1 µM (active) |  |
| COC(=O)C1=C(C)NC(C)=C(C(=O)O[C@@H]2CCCN(Cc3ccccc3)C2)[C@@H]1c1cccc([N+](=O)[O-])c1 | 39.4 |  | inactive | inactive |  | 39.8 µM (active) |  | 35.5 µM (active) |  |
| CN(Cc1ccc(C(C)(C)C)cc1)Cc1cccc2ccccc12 | -29.5 |  | inactive | inactive |  | 35.5 µM (active) |  | 39.8 µM (active) |  |
| CCCOc1ccc2nc(NC(=O)OC)[nH]c2c1 | -28.5 |  |  | inactive |  | 0.501 µM (active) | 0.562 µM (active) | 0.562 µM (active) |  |

| Compound | efficacy [1] [%] | outcome [2] | outcome [3] | outcome [4] | outcome [5] | AC50 [2] | AC50 [3] | AC50 [5] | outcome [6] |
| --- | --- | --- | --- | --- | --- | --- | --- | --- | --- |
| NC(N)=NN=C(/C=C/c1ccc([N+](=O)[O-])o1)/C=C/c1ccc([N+](=O)[O-])o1 | -41.4 |  |  | inactive |  | 3.16 µM (active) | 3.16 µM (active) | 3.16 µM (active) |  |
| O=C(Nc1ccc(Cl)cc1)Nc1ccc(Cl)c(Cl)c1 | -28.2 |  |  | inactive |  | 15.8 µM (active) | 12.6 µM (active) | 12.6 µM (active) |  |
| O=C(Nc1ccc([N+](=O)[O-])cc1Cl)c1cc(Cl)ccc1O | 35.2 |  |  | inactive |  | 0.891 µM (active) | 1 µM (active) | 1 µM (active) |  |
| CCC(C)(C)c1ccc(CC(C)CN2C[C@@H](C)O[C@@H](C)C2)cc1 (stereo partly drawn) | -29.5 |  | inactive | inactive |  | 39.8 µM (active) |  | 39.8 µM (active) |  |
| C/C=C(/C(=C/C)c1ccc(O)cc1)c1ccc(O)cc1 | -16.1 |  | inactive | inactive | inactive | 28.2 µM (active) |  |  |  |
| CCOCCOC(=O)/C=C/c1ccc(OC)cc1 | 19.6 | inactive | inactive | inactive | inactive |  |  |  | inactive |
| CC(C)(Cc1c[nH]c2ccccc12)NCC(O)COc1ccccc1C#N (stereo not drawn) | 48.7 |  |  | inactive |  | 35.5 µM (active) | 25.1 µM (active) | 25.1 µM (active) |  |
| CCC1(c2cnc[nH]2)Cc2ccccc2C1 | -11.3 |  | inactive | inactive |  | 25.1 µM (active) |  | 31.6 µM (active) |  |
| CC(=O)Oc1ccc(C(c2ccc(OC(C)=O)cc2)c2ccccn2)cc1 | -19 | inactive | inactive | inactive | inactive |  |  |  |  |
| O=C(OCc1ccccc1)c1ccc(O)cc1 | -29.7 |  | inactive | inactive | inactive | 22.4 µM (active) |  |  |  |
| Cc1ccc(C(=O)Nc2ccc(S(=O)(=O)O)c3cc(S(=O)(=O)O)cc(S(=O)(=O)O)c23)cc1NC(=O)c1cccc(NC(=O)Nc2cccc(C(=O)Nc3cc(C(=O)Nc4ccc(S(=O)(=O)O)c5cc(S(=O)(=O)O)cc(S(=O)(=O)O)c45)ccc3C)c2)c1 | 21.5 |  |  | inactive |  | 39.8 µM (active) | 20 µM (active) | 20 µM (active) |  |
| CCCCc1cc2ccccc2c(OCCN(C)C)n1 | -77.9 |  |  | inactive |  | 8.91 µM (active) | 7.08 µM (active) | 7.08 µM (active) |  |
| CCc1cc2cc(OC)c(OC)cc2c(Cc2ccccc2)n1 | 32.1 |  | inactive | inactive |  | 25.1 µM (active) |  | 31.6 µM (active) |  |
| C=CCOc1cc(Cl)ccc1C(=O)NCCN(CC)CC | -28.4 |  |  | inactive |  | 14.1 µM (active) | 15.8 µM (active) | 15.8 µM (active) |  |
| CCCCN=C(N)N=C(N)N | 24.1 | inactive | inactive | inactive | inactive |  |  |  |  |
| NS(=O)(=O)c1cc2c(cc1Cl)NC(CSCc1ccccc1)=NS2(=O)=O | 11.6 | inactive | inactive | inactive | inactive |  |  |  | inactive |
| CC[N+]1(CC)CCC(=C(c2ccccc2)c2ccccc2)C1C (stereo not drawn) | 13 | inactive | inactive | inactive | inactive |  |  |  | inactive |
| C[C@]12CC[C@@H]3c4ccc(O)cc4CC[C@H]3[C@@H]1C[C@@H](O)[C@@H]2O | -24.2 |  | inactive | inactive |  | 20 µM (active) |  | 35.5 µM (active) |  |
| C[C@]12CC[C@@H]3c4ccc(O)cc4CC[C@H]3[C@@H]1CCC2=O | 55 |  |  | inactive |  | 3.55 µM (active) | 10 µM (active) | 10 µM (active) |  |
| O=C(/C=C/c1ccc(O)c(O)c1)O[C@@H]1C[C@@](OC(=O)/C=C/c2ccc(O)c(O)c2)(C(=O)O)C[C@@H](O)[C@@H]1O | 21.8 |  |  | inactive |  | 28.2 µM (active) | 20 µM (active) | 20 µM (active) |  |
| O=c1oc2c(O)c(O)cc3c(=O)oc4c(O)c(O)cc1c4c23 | 33.8 |  |  | inactive |  | 11.2 µM (active) | 11.2 µM (active) | 11.2 µM (active) |  |
| CN(C)CCN(Cc1ccccc1)c1ccccn1 | 35.7 |  |  | inactive |  | 22.4 µM (active) | 20 µM (active) | 20 µM (active) |  |
| CO/N=C(/C(=O)N[C@@H]1C(=O)N2C(C(=O)O)=C(Cn3nnc(C)n3)CS[C@H]12)c1csc(N)n1 | 14.5 | inactive | inactive | inactive | inactive |  |  |  |  |
| C#CC1(O)CC[C@H]2[C@@H]3CCC4=CCCC[C@@H]4[C@H]3CC[C@@]21C (stereo partly drawn) | 7.54 |  |  | inactive |  | 22.4 µM (active) | 22.4 µM (active) | 22.4 µM (active) |  |
| CC[C@H]1CN2CCc3cc(OC)c(OC)cc3[C@@H]2C[C@@H]1C[C@H]1NCCc2cc(OC)c(OC)cc21 | 58.8 |  |  | inactive |  | 17.8 µM (active) | 17.8 µM (active) | 17.8 µM (active) |  |
